Measured values as given in the supplement of paper PMC10646978.
± gives the standard deviation.

Key:
Conditions in all cases: modulator concentration 10 µM
[1] = test system: RAW-Dual (murine macrophage reporter line); assay: NF-kB reporter (SEAP) activity fold change vs agonist alone; higher = enhanced NF-kB activity
How it was run: (§1)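 RAW-Dual murine macrophage reporter cells were plated at 50 000 per well in 384-well plates, pin-transferred compound to 10 μM final, and pre-incubated for 1 hour at 37 °C before a PRR agonist was added and the cells incubated overnight. NF-κB activity was read from supernatant SEAP with QUANTI-Blue at 620 nm absorbance, and IRF activity from Lucia luciferase with QUANTI-Luc by luminescence. Each signal was expressed as fold change by dividing by the mean agonist-only control on the same plate. Two replicate plates were averaged, with errors obtained by propagation.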

[2] = test system: RAW-Dual (murine macrophage reporter line); assay: IRF reporter (Lucia luciferase) activity fold change vs agonist alone; higher = enhanced IRF activity
How it was run: as §1

[3] = test system: RAW-Dual (murine macrophage reporter line); assay: viability score (confluency relative to resting cells, overnight) (fraction); higher = more viable, active = viable (0.7 or more)
How it was run: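 Confluency was the readout: RAW-Dual macrophages were imaged with IncuCyte after an overnight exposure to compound at 10 μM final. IncuCyte software produced two masks over all imaged wells. The viability score expresses confluency against resting cells, and both masks had to exceed 70% of resting cells for a compound to meet the cutoff.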

[4] = agonist: CpG ODN 1826 0.5 ug/mL

Row | SMILES | NF-kB reporter [1, 4] | NF-kB reporter ([1]; agonist: LPS 0.1 ug/mL) | NF-kB reporter ([1]; agonist: MPLA […]) | IRF reporter ([2]; agonist: 3'3'-cGAMP 10 ug/mL) | IRF reporter ([2]; agonist: LPS 0.1 ug/mL) | IRF reporter ([2]; agonist: MPLA […]) | viability score [3]
1 | COc1ccc(C2NC(=O)C(O)=C2C(C)=O)cc1 (stereo unspecified) | 0.734 ± 0.057 | 0.884 ± 0.11 | 1.09 ± 0.095 | 0.914 ± 0.047 | 1.29 ± 0.085 | 1.41 ± 0.12 | 1.01 (active)
2 | C=CCN1C(=O)C(=C2SC(=S)N(C)C2=O)c2ccccc21 | 0.76 ± 0.072 | 0.833 ± 0.085 | 1.03 ± 0.12 | 0.971 ± 0.05 | 1.33 ± 0.078 | 1.42 ± 0.15 | 0.997 (active)
3 | CCC(=O)Nc1ccc(C(=O)NN=Cc2ccc(C#N)cc2)cc1 | 1.04 ± 0.094 | 1.03 ± 0.081 | 0.913 ± 0.064 | 0.972 ± 0.03 | 1.53 ± 0.22 | 1.11 ± 0.23 | 1.01 (active)
4 | c1ccc(-n2nnnc2Sc2ncnc3sc4c(c23)CCCC4)cc1 | 0.74 ± 0.043 | 0.481 ± 0.088 | 0.442 ± 0.027 | 0.0638 ± 0.0026 | 0.349 ± 0.095 | 0.835 ± 0.14 | 0.994 (active)
5 | Cc1cc(C(=O)N2CCC(Oc3cccc4cccnc34)CC2)c(C)o1 | 1.1 ± 0.073 | 1.1 ± 0.12 | 0.81 ± 0.066 | 1.02 ± 0.092 | 1.07 ± 0.15 | 1.07 ± 0.23 | 1.01 (active)
6 | O=C(O)c1cc2ccccc2[nH]1 | 1.02 ± 0.087 | 0.963 ± 0.08 | 1.02 ± 0.024 | 1.02 ± 0.071 | 0.975 ± 0.14 | 0.889 ± 0.23 | 1 (active)
7 | O=C(O)c1cc([N+](=O)[O-])c(Nc2cccc3ccccc23)c([N+](=O)[O-])c1 | 0.879 ± 0.05 | 1.05 ± 0.068 | 0.888 ± 0.074 | 0.965 ± 0.057 | 1.31 ± 0.12 | 1.13 ± 0.22 | 1.01 (active)
8 | CCOc1ccc(CN(CCc2ccc3c(c2)OCO3)Cc2cccc3ccccc23)cc1 | 0.73 ± 0.071 | 0.888 ± 0.074 | 1.07 ± 0.074 | 0.619 ± 0.061 | 0.908 ± 0.045 | 1.04 ± 0.18 | 0.998 (active)
9 | CC(=O)N1CCC(C(=O)N2CCOCC2CN(C)C)CC1.O=CO (stereo unspecified) | 0.979 ± 0.11 | 1.08 ± 0.17 | 0.924 ± 0.064 | 0.992 ± 0.08 | 1.13 ± 0.089 | 1.06 ± 0.082 | 0.992 (active)
10 | Cc1ccc(S(=O)(=O)Nc2c3ccccc3c(O)c3c4c(oc23)CC(C)(C)CC4=O)cc1 | 0.938 ± 0.075 | 1.04 ± 0.067 | 0.935 ± 0.058 | 0.842 ± 0.05 | 1.29 ± 0.14 | 1.02 ± 0.16 | 1.01 (active)
11 | COc1ccc(OC)c(Nc2nc(-c3c(C)nc4ccccn34)cs2)c1 | 1.35 ± 0.22 | 1.45 ± 0.12 | 1.58 ± 0.13 | 0.241 ± 0.0091 | 1.25 ± 0.22 | 1.53 ± 0.24 | 0.967 (active)
12 | NC(Cc1ccccc1)C(=O)O (stereo unspecified) | 1.29 ± 0.31 | 0.956 ± 0.07 | 0.943 ± 0.071 | 0.911 ± 0.032 | 1.12 ± 0.22 | 1.1 ± 0.1 | 1 (active)
13 | CCN(CC)CCOC(=O)C(c1ccccc1)C1CCCCC1.Cl (stereo unspecified) | 1.04 ± 0.08 | 0.861 ± 0.076 | 0.878 ± 0.082 | 1.07 ± 0.033 | 1.31 ± 0.13 | 1.52 ± 0.18 | 0.948 (active)
